# Screening results (PubChem)
# Shown is part of a subset that was picked to be rich in hits.
# mHTT-CaM PPI inh: mHTT-calmodulin interaction abrogation | AID 1671202 | AlphaScreen His-mHTT/GST-CaM binding, luminescence | P42858 | inhibition, % at 15 µM | hit rate 3.6% among 190,000;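 note: 0% = both proteins with DMSO and 100% = one protein alone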
# Pf apPOL block: Pf-apPOL DNA polymerase inhibition; Recombinant Pf-apPOL, molecular beacon fluorescence, 1.5 h; inhibition, % at 10 µM; hit rate 0.25% among 210,000; AID 1794808
# * marks the source's active call; other numbers are inactive results; / = no result shown; ! = a repeat was not active. Cut-off read from the data, not from the text of the source: active = inhibition above about 50%; inactive = the rest.
SMILES,mHTT-CaM PPI inh,Pf apPOL block
COc1ccc(N2COc3cc4c(cc3C2)OCO4)cc1,7,-8
Cc1cccc(NC(=O)COc2ccc(Br)cc2)n1,-20,-1
CCN(CC)c1ccc(C2Nc3ccc4ncccc4c3C3=C2C(=O)CC(C)(C)C3)cc1 (stereo unspecified),62*,0
Cc1nccc(-c2cccc(NN=C(C#N)C(=O)c3ccc(Cl)cc3)c2)n1,/,15
O=c1c(-c2ccccc2)c(O)nc2ccccn12,/,-1
COc1ccc(/C=C2\C=C(c3ccccc3)N(c3ccccc3O)C2=O)cc1,76*,3
CC1(C)C(C=C(Cl)Cl)C1C(=O)Nc1ccc([N+](=O)[O-])cc1 (stereo unspecified),99*,-6
CCOc1ccc(NC(=O)CSCc2ccccc2Cl)cc1,-5,30
CC1(C)CC(=O)C2=C(C1)NC1=C(C(=O)c3ccccc31)C2c1ccc(Br)cc1 (stereo unspecified),60*,-11
COc1cccc2cc(C(=O)Nc3cc(C)ccn3)c(=O)oc12,0,-3
CCOc1ccc(NC(=O)c2cccc3ccccc23)c([N+](=O)[O-])c1,63*,-2
Cc1cccc2nc(CSc3ncc(C#N)c(N)n3)cc(=O)n12,10,5
CC(C)c1cccc(N2C=C(C(=O)N3CCCC3)S(=O)(=O)c3ccccc32)c1,9,-3
Cc1cc2c(c(=O)[nH]1)C(=O)O/C2=C/c1cn[nH]c1-c1cccs1,64*,/
O=C(c1ccc2ncccc2c1)N1CCc2nc3cc(-c4ccccc4)[nH]n3c(=O)c2C1,99*,96*
COc1cc(OC)cc(C(=O)Nc2c3c(nn2-c2cccc(C)c2)CSC3)c1,22,-1
O=C1c2cccnc2C(=O)N1c1cccc(C(F)(F)F)c1,13,-5
CCn1cc(CN2CCN(c3ncccn3)CC2)ccc1=O,-19,-2
COc1cc(O)c(C(CCN2CCCCC2)c2ccc3c(c2)OCO3)c(OC)c1 (stereo unspecified),33,-5
CCn1c(=N)c(C(=O)NC(C)c2ccccc2)cc2c(=O)n3cccc(C)c3nc21 (stereo unspecified),0,-6
CC(C)C(=O)Nc1ccc(C2(C(=O)N3CCN(c4ccccn4)CC3)CCCCC2)cc1,28,4
Cc1cccc(C2=NN(c3ccc(Br)cc3)[C@@H](C(=O)N3CCOC3=O)[C@@H]2c2ccccc2)c1,-78,0
COc1cc(C2Oc3ccccc3C3CC(c4ccccc4)=NN32)cc(OC)c1OC (stereo unspecified),-5,/
COC(=O)c1ccc(NC(=O)CSc2nc(=O)[nH]c3c2CCC3)cc1,3,2
COc1ccc(C2CC(c3cc(F)ccc3O)=NN2)c(OC)c1 (stereo unspecified),56*,-10
SMILES,mHTT-CaM PPI inh,Pf apPOL block
COc1cccc(NC(=O)N2CCc3nc(-c4ccccc4)ncc3C2)c1,4,-3
N#CC(C#N)=CNc1cc(C(F)(F)F)ccc1N1CCOCC1,/,-9
Cc1nc2c(C(=O)NCCc3ccc(Cl)cc3)cnn2c(C)c1Cc1ccccc1,53*,-7
COc1ccc(C(=O)N2CCC(c3nc(CNC(C)=O)cs3)CC2)cc1,7,2
CCCc1cc2c(=O)c(-c3ccc4c(c3)OCCO4)c(C)oc2cc1OC(=O)CC,-12,-6
CC1CN(C2=NC(=O)/C(=C/c3cccc(O)c3)S2)CC(C)O1 (stereo unspecified),6,1
CC(=O)c1ccc(S(=O)(=O)NC2CC(=O)N(c3ccc(F)cc3)C2)cc1 (stereo unspecified),-17,-8
COc1cccc(CN2CCc3c(cc(C(=O)Nc4ccccc4OC)n3C)C2)c1,88*,4
N#Cc1ccc(N=Cc2cc(I)cc(I)c2O)cc1,53*,0
COC(=O)[C@H](CC(C)C)N(CCc1cn(Cc2ccccc2)nn1)S(=O)(=O)c1ccc(F)cc1Br,16,-4
O=c1[nH]nc(SCc2ccc(F)cc2)c(=O)[nH]1,-5,1
CCOc1cc(-c2ccc(OCc3ccccc3)c(OC)c2)cc(=O)c2c(C)oc(C)c12,70*,-3
CN1C(=O)Cc2cc(C(=O)NCc3cccs3)ccc21,-3,1
CCOC(=O)C1CCCN(C(=O)C2CCc3nc(N(CC)CC)ncc3C2)C1 (stereo unspecified),8,1
Cn1cc(CCC(=O)NCc2ccco2)c2ccccc21,3,-12
c1cc2c(cc1CN1CCc3nc(Nc4ccc5c(c4)OCCO5)ncc3C1)OCCO2,71*,-1
CCCCCCNC(=O)c1c[nH]c2ccc(S(=O)(=O)N(C)c3ccc(F)cc3)cc2c1=O,2,-3
O=C(/C=C/c1ccco1)c1ccc(NC(=O)c2ccco2)cc1,93*,-2
COc1cc2c(cc1OC)CN(C(=O)c1ccc(-n3cccn3)nn1)CC2,-1,-1
O=C(Nc1ccc2c(c1)OCO2)C1CN(S(=O)(=O)C2CC2)CC12CCCCC2 (stereo unspecified),73*,1
COc1ccc(C2=NN(C(=O)CN3CCCCC3)C(c3ccc(C)cc3C)C2)cc1 (stereo unspecified),100*,-7
COc1cc(OC)c(-n2cc(-c3ccc(Br)cc3)[nH]c2=O)cc1Cl,12,-8
COc1ccccc1C(=O)N/C(=C/c1ccc2c(c1)OCO2)C(=O)NCCC(=O)O,2,-1
Fc1ccc(CN2CCc3nc(N4CCN(c5ncccn5)CC4)ncc3C2)cc1,100*,-2
CCC(=O)NC(c1ccc(C)cc1)c1ccc2cccnc2c1O (stereo unspecified),100*,0
SMILES,mHTT-CaM PPI inh,Pf apPOL block
COc1ccc(CNC(=O)c2cc3ccccn3c2)cc1,7,0
Cc1ccc(NCCNC(=O)c2c[nH]c3ccccc23)nn1,-11,-14
O=c1c(=O)n(-c2ccc3c(c2)OCCO3)ccn1Cc1cccc(Cl)c1,-3,4
Cc1ccc(CN2CCc3c(cc(C(=O)Nc4ccc(N5CCOCC5)cc4)n3C)C2)cc1,33,1
Nc1ccc2c(c1)OC1(CCCC1)O2,60*!,5
C#CCSC1=C(C#N)C(c2ccccc2[N+](=O)[O-])C(C(C)=O)=C(C)N1 (stereo unspecified),41,-33
Cc1occc1C(=O)Nc1ccccc1NC(=O)c1ccoc1C,9,4
O=C(O)c1ccc(S(=O)(=O)c2ccc3c(c2)C(=O)N(Cc2cccnc2)C3=O)cc1,2,-2
Cc1ccccc1C1CCCN1C(=O)c1ccn(C)n1 (stereo unspecified),-3,1
O=C(OC1OC2COC(=O)c3cc(O)c(O)c(O)c3-c3c(cc(O)c(O)c3O)C(=O)OC(C2O)C1O)c1cc(O)c(O)c(O)c1 (stereo unspecified),/,99*
CC(C)(C)c1ccc(/C=C2\C(=O)Nc3ccc(Cl)cc32)cc1,60*,-22
N#Cc1c(NC(=O)/C=C/C(=O)O)sc2c1CCC2,-1,/
C[C@H]1[C@@H]2C[C@H]([C@H]3CCCCN31)[C@H](OC(=O)NCc1ccc(Cl)cc1)C2,53*,-8
O=C(CC1CCN(C(=O)c2ccccc2Cl)CC1)NCCCN1CCCCC1,0,-9
Cc1ccc(-c2cc(-c3ccccc3Cl)[nH]n2)c(O)c1,65*,-3
Cc1nc(C2CCCN(C(=O)c3ccc(C)s3)C2)n[nH]1 (stereo unspecified),-5,6
Oc1c(Cl)cc(Cl)cc1C=NNC(=S)NCC1CCCO1 (stereo unspecified),/,70*
O=C1/C(=C/c2cccc([N+](=O)[O-])c2O)Sc2ccccc21,15,-4
